# The supplement of paper PMC10037445
# Over roughly 2,900 compounds, “NF-kB SEAP reporter activity, fold change vs agonist alone” has its median near 0.99; the highest 2% begin near 2.6. For the sample, the highest values were picked, then their nearest neighbours and some compounds at random.
# Columns and labels:
# RAW-Dual [1] = experiment: NF-kB SEAP reporter activity, fold change vs agonist alone; cytotoxicity flag (confluency mask): cytotoxic (confluency <70% of control); higher = enhanced NF-kB activity
# Method in brief: (§1)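 After 50 nL of library stock was delivered by pin tool to RAW-Dual macrophages (50,000 cells/well, DMEM, 384-well plates), a PRR agonist was added 1 h later and the plates were kept at 37 °C, 5% CO2. Twenty hours later, IRF was read from supernatant by QuantiLuc luminescence and NF-κB by QuantiBlue absorbance at 620 nm. Reporter activity is stated as fold change over agonist-alone wells. Wells with IncuCyte confluency under 70% of agonist controls in both mask sets were counted as cytotoxic.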
# RAW-Dual [2] = experiment: NF-kB SEAP reporter activity, fold change vs agonist alone; higher = enhanced NF-kB activity
# Method in brief: as §1
# RAW-Dual [3] = experiment: NF-kB SEAP reporter activity, fold change vs agonist alone; cytotoxicity flag (confluency mask): not cytotoxic; higher = enhanced NF-kB activity
# Method in brief: as §1
# [4] = agonist: ODN 1826 (TLR9) 0.5 ug/mL
# [5] = agonist: Pam2CSK4 (TLR2/6) 0.1 ug/mL
# [6] = agonist: Pam3CSK4 (TLR2/1) 0.1 ug/mL
# [7] = library stock concentration (final ~1000-fold dilution): 10 mM, cytotoxicity flag (confluency mask): cytotoxic (confluency <70% of control), agonist: Imiquimod (TLR7) […]
# [8] = library stock concentration (final ~1000-fold dilution): 10 mM, cytotoxicity flag (confluency mask): cytotoxic (confluency <70% of control), agonist: MPLA (TLR4) […]
# [9] = library stock concentration (final ~1000-fold dilution): 10 mM, cytotoxicity flag (confluency mask): not cytotoxic, agonist: Imiquimod (TLR7) […]
# [10] = library stock concentration (final ~1000-fold dilution): 10 mM, cytotoxicity flag (confluency mask): not cytotoxic, agonist: MPLA (TLR4) […]
smiles,measurement,setting,value
Cc1cc2c(F)c(Oc3ncnn4cc(OCC(C)OC(=O)C(C)N)c(C)c34)ccc2[nH]1 (stereo not given) (library stock concentration (final ~1000-fold dilution): 10 mM),NF-kB SEAP reporter activity,RAW-Dual [1]; agonist: LPS (TLR4) 0.1 ug/mL,1.52
same,NF-kB SEAP reporter activity,RAW-Dual [1]; [4],0.94
same,NF-kB SEAP reporter activity,RAW-Dual [1]; [5],0.759
same,NF-kB SEAP reporter activity,RAW-Dual [1]; [6],1.13
Cc1cc2c(F)c(Oc3ncnn4cc(OCC(C)OC(=O)C(C)N)c(C)c34)ccc2[nH]1 (stereo not given),NF-kB SEAP reporter activity,RAW-Dual [2]; [7],1.98
same,NF-kB SEAP reporter activity,RAW-Dual [2]; [8],1.72
Nc1ccn(CC(CO)OCP(=O)(O)O)c(=O)n1 (stereo not given) (library stock concentration (final ~1000-fold dilution): 10 mM water),NF-kB SEAP reporter activity,RAW-Dual [3]; agonist: LPS (TLR4) 0.1 ug/mL,1.2
same,NF-kB SEAP reporter activity,RAW-Dual [3]; [4],1.23
same,NF-kB SEAP reporter activity,RAW-Dual [3]; [5],1.32
same,NF-kB SEAP reporter activity,RAW-Dual [3]; [6],1.29
Nc1ccn(CC(CO)OCP(=O)(O)O)c(=O)n1 (stereo not given),NF-kB SEAP reporter activity,"RAW-Dual [2]; library stock concentration (final ~1000-fold dilution): 10 mM water, cytotoxicity flag (confluency mask): not cytotoxic, agonist: Imiquimod (TLR7) […]",0.956
same,NF-kB SEAP reporter activity,"RAW-Dual [2]; library stock concentration (final ~1000-fold dilution): 10 mM water, cytotoxicity flag (confluency mask): not cytotoxic, agonist: MPLA (TLR4) […]",1.04
O=C(c1cn(Cc2cncn2Cc2ccc(Br)cc2)cc1-c1cccc2ccccc12)N1CCOCC1,NF-kB SEAP reporter activity,RAW-Dual [2]; [9],1.35
same,NF-kB SEAP reporter activity,RAW-Dual [2]; [10],1.46
O=C(c1cn(Cc2cncn2Cc2ccc(Br)cc2)cc1-c1cccc2ccccc12)N1CCOCC1 (library stock concentration (final ~1000-fold dilution): 10 mM),NF-kB SEAP reporter activity,RAW-Dual [3]; agonist: LPS (TLR4) 0.1 ug/mL,2.82
same,NF-kB SEAP reporter activity,RAW-Dual [3]; [4],1.54
same,NF-kB SEAP reporter activity,RAW-Dual [3]; [5],0.96
same,NF-kB SEAP reporter activity,RAW-Dual [3]; [6],1.16
O=C1NC(=O)C(c2cn3c4c(cccc24)CCC3)C1c1c[nH]c2ccccc12 (stereo not given),NF-kB SEAP reporter activity,RAW-Dual [2]; [9],2.44
same,NF-kB SEAP reporter activity,RAW-Dual [2]; [10],1.84
O=C1NC(=O)C(c2cn3c4c(cccc24)CCC3)C1c1c[nH]c2ccccc12 (stereo not given) (library stock concentration (final ~1000-fold dilution): 10 mM),NF-kB SEAP reporter activity,RAW-Dual [3]; agonist: LPS (TLR4) 0.1 ug/mL,3.41
same,NF-kB SEAP reporter activity,RAW-Dual [3]; [4],2.7
same,NF-kB SEAP reporter activity,RAW-Dual [3]; [5],1.49
same,NF-kB SEAP reporter activity,RAW-Dual [3]; [6],1.4
Cl.Clc1cccc(-c2nnnn2Cc2cccnc2)c1Cl (library stock concentration (final ~1000-fold dilution): 10 mM),NF-kB SEAP reporter activity,RAW-Dual [3]; agonist: LPS (TLR4) 0.1 ug/mL,1.07
same,NF-kB SEAP reporter activity,RAW-Dual [3]; [4],0.95
same,NF-kB SEAP reporter activity,RAW-Dual [3]; [5],1.04
same,NF-kB SEAP reporter activity,RAW-Dual [3]; [6],0.958
Cl.Clc1cccc(-c2nnnn2Cc2cccnc2)c1Cl,NF-kB SEAP reporter activity,RAW-Dual [2]; [9],1
same,NF-kB SEAP reporter activity,RAW-Dual [2]; [10],1.06
CC1COC2Cn3cc(C(=O)NCc4ccc(F)cc4F)c(=O)c(O)c3C(=O)N12 (stereo not given),NF-kB SEAP reporter activity,RAW-Dual [2]; [9],0.969
same,NF-kB SEAP reporter activity,RAW-Dual [2]; [10],1.11
CC1COC2Cn3cc(C(=O)NCc4ccc(F)cc4F)c(=O)c(O)c3C(=O)N12 (stereo not given) (library stock concentration (final ~1000-fold dilution): 10 mM),NF-kB SEAP reporter activity,RAW-Dual [3]; agonist: LPS (TLR4) 0.1 ug/mL,1.38
same,NF-kB SEAP reporter activity,RAW-Dual [3]; [4],1.03
same,NF-kB SEAP reporter activity,RAW-Dual [3]; [5],0.808
same,NF-kB SEAP reporter activity,RAW-Dual [3]; [6],0.866
CCC1C(=O)N(C)c2cnc(Nc3ccc(C(=O)NC4CCN(C)CC4)cc3OC)nc2N1C1CCCC1 (stereo not given),NF-kB SEAP reporter activity,RAW-Dual [2]; [7],2.21
same,NF-kB SEAP reporter activity,RAW-Dual [2]; [8],0.949
Cc1cc(Nc2ncc3c(n2)N(C)C(=O)N(c2cc(NC(=O)c4cccc(C(F)(F)F)c4)ccc2C)C3)n(C)n1 (library stock concentration (final ~1000-fold dilution): 10 mM),NF-kB SEAP reporter activity,RAW-Dual [1]; agonist: LPS (TLR4) 0.1 ug/mL,0.283
same,NF-kB SEAP reporter activity,RAW-Dual [1]; [4],0.186
same,NF-kB SEAP reporter activity,RAW-Dual [1]; [5],0.0623
same,NF-kB SEAP reporter activity,RAW-Dual [1]; [6],0.124
CCC1C(=O)N(C)c2cnc(Nc3ccc(C(=O)NC4CCC(N5CCN(CC6CC6)CC5)CC4)cc3OC)nc2N1C(C)C (stereo not given),NF-kB SEAP reporter activity,RAW-Dual [2]; [9],0.55
same,NF-kB SEAP reporter activity,RAW-Dual [2]; [10],0.684
C=CC(=O)Nc1cccc(Nc2nc(Nc3ccc(NC4CN(CCF)C4)cc3OC)ncc2C(F)(F)F)c1,NF-kB SEAP reporter activity,RAW-Dual [2]; [9],1.26
same,NF-kB SEAP reporter activity,RAW-Dual [2]; [10],1.53
COc1cc(C(=O)NC2CCN(C)CC2)ccc1Nc1ncc2c(n1)N(C1CCCC1)CC(F)(F)C(=O)N2C,NF-kB SEAP reporter activity,RAW-Dual [2]; [7],1.71
same,NF-kB SEAP reporter activity,RAW-Dual [2]; [8],2.85
COc1cc(OC2CCN(C)CC2)ccc1Nc1ncc2c(n1)n(C1CCCC1)c(=O)n2C (library stock concentration (final ~1000-fold dilution): 10 mM),NF-kB SEAP reporter activity,RAW-Dual [3]; agonist: LPS (TLR4) 0.1 ug/mL,1.17
same,NF-kB SEAP reporter activity,RAW-Dual [3]; [4],0.955
same,NF-kB SEAP reporter activity,RAW-Dual [3]; [5],0.964
same,NF-kB SEAP reporter activity,RAW-Dual [3]; [6],1.16
CCC1C(=O)N(C)c2cnc(Nc3ccc(C(=O)NC4CCC(N5CCN(CC6CC6)CC5)CC4)cc3OC)nc2N1C(C)C (stereo not given) (library stock concentration (final ~1000-fold dilution): 10 mM),NF-kB SEAP reporter activity,RAW-Dual [3]; agonist: LPS (TLR4) 0.1 ug/mL,5.71
same,NF-kB SEAP reporter activity,RAW-Dual [3]; [4],0.977
same,NF-kB SEAP reporter activity,RAW-Dual [3]; [5],1.95
same,NF-kB SEAP reporter activity,RAW-Dual [3]; [6],0.886
Cc1cc(Nc2ncc3c(n2)N(C)C(=O)N(c2cc(NC(=O)c4cccc(C(F)(F)F)c4)ccc2C)C3)n(C)n1,NF-kB SEAP reporter activity,RAW-Dual [2]; [7],0.128
same,NF-kB SEAP reporter activity,RAW-Dual [2]; [8],0.265
CCC1C(=O)N(C)c2cnc(Nc3ccc(C(=O)NC4CCN(C)CC4)cc3OC)nc2N1C1CCCC1 (stereo not given) (library stock concentration (final ~1000-fold dilution): 10 mM),NF-kB SEAP reporter activity,RAW-Dual [1]; agonist: LPS (TLR4) 0.1 ug/mL,0.276
same,NF-kB SEAP reporter activity,RAW-Dual [1]; [4],1.3
same,NF-kB SEAP reporter activity,RAW-Dual [1]; [5],1.54
same,NF-kB SEAP reporter activity,RAW-Dual [1]; [6],3.64
COc1cc(OC2CCN(C)CC2)ccc1Nc1ncc2c(n1)n(C1CCCC1)c(=O)n2C,NF-kB SEAP reporter activity,RAW-Dual [2]; [9],1.11
same,NF-kB SEAP reporter activity,RAW-Dual [2]; [10],0.875
CCC(=O)Nc1cccc(Oc2nc(Nc3ccc(N4CCN(C)CC4)cc3OC)ncc2Cl)c1,NF-kB SEAP reporter activity,RAW-Dual [2]; [7],1.1
same,NF-kB SEAP reporter activity,RAW-Dual [2]; [8],1.7
CCC(=O)Nc1cccc(Oc2nc(Nc3ccc(N4CCN(C)CC4)cc3OC)ncc2Cl)c1 (library stock concentration (final ~1000-fold dilution): 10 mM),NF-kB SEAP reporter activity,RAW-Dual [1]; agonist: LPS (TLR4) 0.1 ug/mL,1.65
same,NF-kB SEAP reporter activity,RAW-Dual [1]; [4],0.875
same,NF-kB SEAP reporter activity,RAW-Dual [1]; [5],0.603
same,NF-kB SEAP reporter activity,RAW-Dual [1]; [6],1.02
